Compounds without any hit were thinned out: in the full panel of roughly 83,000, 20% have a hit.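 96-well plates, one dose, 48 hours. Percent growth reported; active if below 10.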 The source made the active and inactive calls.
System: SF-295 CNS
Assay: NCI-60 one-dose screen, 48 h (100 = growth as untreated, 0 = no growth, -100 = all killed)
Conditions: 10 µM

Row | Compound | growth
1 | O=C1CC(c2cccc(-c3cccnc3)c2)=Nc2ccc(Br)cc2N1 | 48.7% (inactive)
2 | CCCOCC(O)CNCCN (configuration not stated) | 94.2% (inactive)
3 | COc1ccc(C2C=C(c3ccc(Cl)c(Cl)c3)N=C3SC(C)=CN32)cc1 (configuration not stated) | 87.3% (inactive)
4 | COC(=O)c1cnc2c(c1)Oc1ccccc1-c1ccnn1-2 | 105% (inactive)
5 | CCCCC(CC#N)(CCC)CCC | 96.7% (inactive)
6 | COc1cc(OC)cc(N2CCN(C(=O)Nc3nc4cc(F)ccc4nc3OC)CC2)c1 | 15% (inactive)
7 | CCOC(=O)Nc1ccc2c(c1)C(=O)N(CC)c1ccccc1O2 | 3.36% (active)
8 | C=C[C@]1(C)C=C2C(=O)[C@@]3(O)OC(=O)[C@@]4(CCCC(C)(C)[C@H]34)[C@@]2(O)CC1 | -17.2% (active)
9 | Cc1ccc2c3c(cccc13)-c1ccccc1C2=O | 95.1% (inactive)
10 | CCN(CC)CCn1c(=N)n(CC(O)c2ccc(Cl)c(Cl)c2)c2ccccc21 (configuration not stated) | 103% (inactive)
11 | COc1cc(Nc2ccnc(N3CCN(c4ccnc5cc(Cl)ccc45)CC3)n2)cc(OC)c1 | -19.2% (active)
12 | O=C1CC[C@@H](C(=O)N[C@H]2CSSC[C@@H](C(=O)NCCc3ccccc3)NC(=O)[C@H](Cc3ccccc3)NC(=O)[C@@H]3CCCN3C(=O)[C@@H]3CCCN3C2=O)N1 | 98.8% (inactive)
13 | COc1cc(C(c2c[nH]c3ccccc23)N2CCCC2)ccc1OCc1ccccc1 (configuration not stated) | 93.8% (inactive)
14 | Cc1ccc(/C=C2\CN(Cc3cn(CCNc4ccnc5cc(Cl)ccc45)nn3)C/C(=C\c3ccc(C)cc3)C2=O)cc1 | -58.8% (active)
15 | CCNC1(NC#N)CCCCC1 | 97.7% (inactive)
16 | CC(=O)Nc1ccc(Sc2ccc(NC(C)=O)cc2)cc1 | 102% (inactive)
17 | O=C(Nc1ccc(CN2CCOCC2)cc1)c1ccc(-c2cc(Cl)ccc2Cl)o1 | 57.6% (inactive)
18 | COc1cccc(C(=O)NNc2nc(N3CCN(C4CCCCC4)CC3)nc(N3CCN(C(c4ccccc4)c4ccccc4)CC3)n2)c1 | 77.3% (inactive)
19 | Oc1cc(O)c(Br)cc1Br | 98.7% (inactive)

Row | Compound | growth
20 | CS(=O)(=O)Nc1ccc(Nc2c3ccccc3nc3cc(Cl)ccc23)cc1 | -13.5% (active)
21 | c1ccc(C2CCCCC2)c(OCCCCCN2CCNCC2)c1 | 63.5% (inactive)
22 | Cc1nnc2c3nnc(-c4ccc(Cl)cc4)n3c3ccccc3n12 | 88.2% (inactive)
23 | Cc1ccc(C)c2c1sc1nc3n[nH]c(N)c3c(=N)n12 | 106% (inactive)
24 | CCCc1ccnc(NS(=O)(=O)c2ccc(N)cc2)n1 | 95.9% (inactive)
25 | CCc1ccc(Nc2cc(C)nc3nc(C)nn23)cc1 | 33.1% (inactive)
26 | CN(C)c1ccc2c(c1)OC(N)=C(C#N)C2c1ccc2c(c1)CCO2 (configuration not stated) | -3.28% (active)
27 | CC(C)C[C@H](NC(=O)CCn1ccc2ccccc2c1=O)B(O)O | 41% (inactive)
28 | COc1ccc(/C=C2\CCC3C(CCCC34OCCO4)C2=O)cc1 (configuration not stated) | 107% (inactive)
29 | COc1cc(-c2nc3ccc(C)cc3[nH]2)ccc1OCc1nnc(-c2ccc(CC(C)C)cc2)o1 | 96.3% (inactive)
30 | COc1ccc(CSc2nc3cc(OC)c(OC)cc3c(=O)n2-c2ccc(OC)cc2OC)cc1 | 89.6% (inactive)
31 | C[N+]1=C(/C=C/c2ccc(I)cc2)C(C)(C)c2ccccc21 | 100% (inactive)
32 | c1ccc(OCCC[P+](c2ccccc2)(c2ccccc2)c2ccccc2)cc1 | -30.7% (active)
33 | CCN1CCN(c2nc(NNC(=O)c3cccc(OC)c3)nc(N3CCN(C(c4ccccc4)c4ccccc4)CC3)n2)CC1 | 84% (inactive)
34 | CNC(=O)c1cc(Oc2ccc(NC(=O)Nc3ccc(Cl)c(C(C)(C)C)c3)c(F)c2)ccn1 | 24.5% (inactive)
35 | CCc1cc2n(n1)-c1ncc(C(=O)OC)cc1Oc1ccccc1-2 | 101% (inactive)
36 | O=C(O)c1ccc(CNc2ccc(C(=O)CCl)cc2)cc1 | 86.1% (inactive)
37 | CCN(CCCNC(=O)Cc1cc(=O)oc2cc(N(C)C)ccc12)CCNc1ccnc2cc(Cl)ccc12 | 80.5% (inactive)
